Drawing on PubChem BioAssay (EPA / NIEHS), this text covers AC50 and outcome for 26 compounds.

Molecules are shown by their SMILES. Records with an inconclusive call do not appear. Some structures have more than one record in an assay (separate samples or runs), and their calls can disagree. Active and inactive are the calls of the source. Rule for the calls: active = hit-call score of the fitted dose curve at least 0.9, where 1 is the maximum; inconclusive = response in the unintended direction; inactive = score below 0.9. Peptide text beside a SMILES is read from it.

Chain of Cellular tumor antigen p53 (Homo sapiens) (P04637 whole entry, looked up): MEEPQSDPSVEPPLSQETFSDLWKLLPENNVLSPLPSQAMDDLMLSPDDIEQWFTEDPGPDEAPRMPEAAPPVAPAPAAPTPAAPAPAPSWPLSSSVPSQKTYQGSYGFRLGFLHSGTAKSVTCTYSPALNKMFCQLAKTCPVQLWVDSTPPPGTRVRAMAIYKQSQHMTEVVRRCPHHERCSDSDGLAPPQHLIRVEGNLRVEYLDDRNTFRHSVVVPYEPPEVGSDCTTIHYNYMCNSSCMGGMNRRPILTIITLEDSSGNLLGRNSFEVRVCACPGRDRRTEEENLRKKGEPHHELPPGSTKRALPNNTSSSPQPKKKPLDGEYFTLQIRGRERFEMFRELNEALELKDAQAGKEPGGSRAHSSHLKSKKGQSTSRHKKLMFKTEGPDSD

The target in this assay is Cellular tumor antigen p53 (Homo sapiens) (UniProt P04637). Kind of assay: TOX21_p53_BLA_p3_ratio: Tox21 HCT-116 p53 Agonism Beta-lactamase Assay, Ratio, Phase 3 (AID 2283596). The essentials:
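Cells were seeded at 4000/well, rested 5 h at 37C, then dosed with DMSO compound solutions (217-fold dilution) for 16 h. CCF4-AM substrate was loaded for 2 h at room temperature, and the 460/530 nm emission ratio was fitted for gain of signal versus DMSO.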
In general, AC50 refers to the midpoint of the concentration-response curve, whichever way the signal moves. As for `CCCCCCCOC(=O)c1ccc(O)cc1`, the AC50 is 74.5 µM (active) and the outcome was inactive. Take `N#CC1(N)CCCCC1`: the result was inactive. Still for that read-out and setting: the result for `O=C(O)/C=C/c1ccccc1` reads “inactive”; that for `Oc1ccc(/C=C/c2cc(O)cc(O)c2)cc1`, “inactive”.

For `CCN1CCCC1=O`, the outcome was inactive. On the same count and under the same terms, the same measure for `CC(C)(C)C1CCC(=O)CC1`: “inactive”. As to `N=C1C=CC(=C(c2ccc(N)cc2)c2ccc(N)cc2)C=C1`, the AC50 is 60.4 µM (active). Consider `CC(C)(c1ccccc1)c1ccc(Nc2ccc(C(C)(C)c3ccccc3)cc2)cc1`, for which the result was inactive. Same read-out and setting: the result for `CC(C)c1ccc(O)c(C(C)C)c1` reads “inactive”; that for `COC(=O)[C@H](Cc1ccccc1)NC(=O)[C@@H](N)CC(=O)O` (H-Asp-Phe-OMe), “inactive”.

In the case of `CCCCNS(=O)(=O)c1ccccc1`, the outcome was inactive.

Regarding `C=C(C)OC(C)=O`, the result was inactive.

With `O=C(Cl)c1ccc(C(=O)Cl)cc1`, the outcome was inactive. Still for that read-out and setting: the result for `COc1ccc(-c2coc3cc(O)cc(O)c3c2=O)cc1` reads “inactive”; that for `CC(=O)CCC=C(C)C`, “inactive”. The same measure, in the same setting: the result for `O=C(O)c1ccc2c(c1)C(=O)OC2=O` reads “inactive”; that for `CC(CC(C)C)=NO`, “inactive”. Take `CC1OC(=O)C(C)OC1=O` (configuration not stated): the result was inactive. On the same count and under the same terms, the same measure for `O=C(Oc1ccccc1)c1ccccc1C(=O)Oc1ccccc1`: “inactive”; for `CCCCCCCCCCCCCC(=O)OC(C)C`: “inactive”; for `CC(C)c1cccc(C(C)C)c1N`: “inactive”. As to `O=C(Nc1ccccc1)c1cc(Cl)ccc1O`, the half-maximal activity concentration (AC50) was 4.05 µM (active).

On to `CC(C)[N+](C)(CCOC(=O)C1c2ccccc2Oc2ccccc21)C(C)C`, for which the outcome was inactive. In the case of `O=C(O)c1cc(O)c2ccccc2c1O`, the outcome was inactive. Still for that read-out and setting: the result for `O=C1CCCCCCCCCCCN1` reads “inactive”; that for `Fc1ccc(Br)cc1`, “inactive”.
